Measured values reported in the supplement of paper PMC11732987, “Enantioselective OTUD7B fragment discovery through chemoproteomics screening and high-throughput optimisation” (Communications Chemistry, 2025).
Values without a mark were called inactive.

Columns and labels:
Test in all cases: log2 ratio of Biotin-Ahx-Ub-VS probe labelling (fragment/DMSO); higher = less target engagement (more negative = stronger competition), active = hit call of the paper (q ≤ 0.05, log2 ratio ≤ -1)
Settings in all cases: compound concentration: 200 uM; treatment time: 3 h
USP42 = biological target: T1, USP42 (UniProt Q9H9J4)
T1 sequence (whole entry): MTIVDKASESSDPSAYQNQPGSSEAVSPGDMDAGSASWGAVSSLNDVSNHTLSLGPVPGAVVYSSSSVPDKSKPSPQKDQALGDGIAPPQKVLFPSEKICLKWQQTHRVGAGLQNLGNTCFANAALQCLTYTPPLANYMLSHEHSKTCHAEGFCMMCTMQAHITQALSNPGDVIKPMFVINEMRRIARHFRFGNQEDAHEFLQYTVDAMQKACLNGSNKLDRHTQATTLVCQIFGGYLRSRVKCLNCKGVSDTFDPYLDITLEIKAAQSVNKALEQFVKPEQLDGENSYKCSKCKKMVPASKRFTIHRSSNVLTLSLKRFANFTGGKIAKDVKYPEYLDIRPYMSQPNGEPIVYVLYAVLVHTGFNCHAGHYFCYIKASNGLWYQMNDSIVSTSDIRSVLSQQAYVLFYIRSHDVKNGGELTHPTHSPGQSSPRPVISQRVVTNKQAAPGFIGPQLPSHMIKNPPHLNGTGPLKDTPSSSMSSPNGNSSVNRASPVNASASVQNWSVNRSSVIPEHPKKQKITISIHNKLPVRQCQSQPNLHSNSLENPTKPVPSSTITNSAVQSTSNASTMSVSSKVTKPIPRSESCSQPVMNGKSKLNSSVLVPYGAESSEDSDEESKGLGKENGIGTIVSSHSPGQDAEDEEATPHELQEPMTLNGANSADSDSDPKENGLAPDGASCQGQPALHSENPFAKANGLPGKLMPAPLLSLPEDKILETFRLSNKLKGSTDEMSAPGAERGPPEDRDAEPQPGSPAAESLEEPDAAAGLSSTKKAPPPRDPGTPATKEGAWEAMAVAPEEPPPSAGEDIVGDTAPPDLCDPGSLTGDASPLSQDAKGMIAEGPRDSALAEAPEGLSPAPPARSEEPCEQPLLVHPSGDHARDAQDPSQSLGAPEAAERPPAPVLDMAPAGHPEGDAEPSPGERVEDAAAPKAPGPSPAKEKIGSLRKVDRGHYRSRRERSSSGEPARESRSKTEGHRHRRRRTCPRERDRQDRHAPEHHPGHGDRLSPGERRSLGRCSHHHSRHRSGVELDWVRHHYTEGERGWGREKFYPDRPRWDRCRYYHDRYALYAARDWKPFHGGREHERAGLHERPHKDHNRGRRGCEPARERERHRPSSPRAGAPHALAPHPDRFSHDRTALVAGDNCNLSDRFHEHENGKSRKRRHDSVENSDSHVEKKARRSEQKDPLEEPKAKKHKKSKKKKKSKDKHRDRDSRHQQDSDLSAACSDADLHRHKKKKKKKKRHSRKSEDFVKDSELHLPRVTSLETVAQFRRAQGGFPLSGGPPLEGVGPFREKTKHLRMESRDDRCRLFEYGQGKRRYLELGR
Procedure, shortened: (§1)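 Labelled DUBs from HEK293T lysate were NeutrAvidin-enriched, digested with LysC and trypsin, and run by diaPASEF LC-MS/MS. Before that, each 495 µg sample in Tris/CHAPS/IGEPAL buffer with protease inhibitors was treated in triplicate with fragment at 200 µM or vehicle for 3 h, then with Biotin-Ahx-Ub-VS at 0.5 µM final for 1 h. Values are average log2 ratios of fragment over vehicle by unpaired t-test, based on global-median-normalised Spectronaut label-free quantities from proteins with ≥2 unique peptides.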

USP46 = USP46 (UniProt P62068)
Chain of USP46 (P62068 whole entry): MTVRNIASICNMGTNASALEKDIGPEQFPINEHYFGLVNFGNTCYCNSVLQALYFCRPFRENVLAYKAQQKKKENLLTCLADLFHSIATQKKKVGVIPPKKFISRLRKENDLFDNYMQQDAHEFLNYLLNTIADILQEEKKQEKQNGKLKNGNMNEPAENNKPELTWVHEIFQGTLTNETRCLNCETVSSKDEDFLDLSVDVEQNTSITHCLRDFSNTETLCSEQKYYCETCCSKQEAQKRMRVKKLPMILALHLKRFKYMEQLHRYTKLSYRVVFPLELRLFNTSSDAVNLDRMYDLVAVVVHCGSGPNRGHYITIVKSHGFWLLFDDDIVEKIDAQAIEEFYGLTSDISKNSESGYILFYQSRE
Procedure, shortened: as §1

USP47 = biological target: T2, USP47 (UniProt Q96K76)
T2 sequence (whole entry): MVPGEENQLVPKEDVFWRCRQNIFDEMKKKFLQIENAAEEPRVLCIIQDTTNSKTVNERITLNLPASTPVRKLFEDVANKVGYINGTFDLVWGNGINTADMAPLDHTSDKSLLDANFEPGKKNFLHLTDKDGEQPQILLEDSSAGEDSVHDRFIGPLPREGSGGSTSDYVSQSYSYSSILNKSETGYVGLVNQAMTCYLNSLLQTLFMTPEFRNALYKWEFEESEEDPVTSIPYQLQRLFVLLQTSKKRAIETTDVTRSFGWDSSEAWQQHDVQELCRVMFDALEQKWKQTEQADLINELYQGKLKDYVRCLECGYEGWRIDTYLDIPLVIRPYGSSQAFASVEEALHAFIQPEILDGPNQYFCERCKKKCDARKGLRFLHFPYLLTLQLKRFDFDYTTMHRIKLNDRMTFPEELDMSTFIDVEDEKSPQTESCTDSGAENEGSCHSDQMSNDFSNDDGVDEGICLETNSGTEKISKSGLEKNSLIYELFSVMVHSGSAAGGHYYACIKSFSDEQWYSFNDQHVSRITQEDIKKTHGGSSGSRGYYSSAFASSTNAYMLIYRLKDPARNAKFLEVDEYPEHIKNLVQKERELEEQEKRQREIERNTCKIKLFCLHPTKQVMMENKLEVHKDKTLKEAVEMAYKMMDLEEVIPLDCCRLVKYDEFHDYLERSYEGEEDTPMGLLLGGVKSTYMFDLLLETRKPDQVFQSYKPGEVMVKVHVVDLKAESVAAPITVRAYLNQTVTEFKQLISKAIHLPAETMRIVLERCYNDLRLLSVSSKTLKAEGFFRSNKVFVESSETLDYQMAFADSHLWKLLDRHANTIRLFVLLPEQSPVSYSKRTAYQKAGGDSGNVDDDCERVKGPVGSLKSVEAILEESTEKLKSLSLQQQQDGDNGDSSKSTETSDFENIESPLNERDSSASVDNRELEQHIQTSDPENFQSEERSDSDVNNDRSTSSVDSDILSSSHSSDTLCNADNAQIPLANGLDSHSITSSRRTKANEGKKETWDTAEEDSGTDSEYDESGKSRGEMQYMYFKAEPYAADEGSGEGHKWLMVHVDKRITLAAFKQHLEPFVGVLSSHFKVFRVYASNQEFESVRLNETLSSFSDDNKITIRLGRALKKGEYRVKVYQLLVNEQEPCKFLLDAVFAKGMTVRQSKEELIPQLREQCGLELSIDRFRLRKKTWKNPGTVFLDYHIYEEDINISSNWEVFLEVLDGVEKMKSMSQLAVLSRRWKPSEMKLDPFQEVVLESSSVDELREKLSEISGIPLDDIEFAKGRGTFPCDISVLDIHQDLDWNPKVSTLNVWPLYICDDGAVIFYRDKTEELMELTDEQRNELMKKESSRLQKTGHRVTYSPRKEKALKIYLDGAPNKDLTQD
Procedure, shortened: as §1

USP48 = biological target: T3, USP48 (UniProt Q86UV5)
T3 sequence (whole entry): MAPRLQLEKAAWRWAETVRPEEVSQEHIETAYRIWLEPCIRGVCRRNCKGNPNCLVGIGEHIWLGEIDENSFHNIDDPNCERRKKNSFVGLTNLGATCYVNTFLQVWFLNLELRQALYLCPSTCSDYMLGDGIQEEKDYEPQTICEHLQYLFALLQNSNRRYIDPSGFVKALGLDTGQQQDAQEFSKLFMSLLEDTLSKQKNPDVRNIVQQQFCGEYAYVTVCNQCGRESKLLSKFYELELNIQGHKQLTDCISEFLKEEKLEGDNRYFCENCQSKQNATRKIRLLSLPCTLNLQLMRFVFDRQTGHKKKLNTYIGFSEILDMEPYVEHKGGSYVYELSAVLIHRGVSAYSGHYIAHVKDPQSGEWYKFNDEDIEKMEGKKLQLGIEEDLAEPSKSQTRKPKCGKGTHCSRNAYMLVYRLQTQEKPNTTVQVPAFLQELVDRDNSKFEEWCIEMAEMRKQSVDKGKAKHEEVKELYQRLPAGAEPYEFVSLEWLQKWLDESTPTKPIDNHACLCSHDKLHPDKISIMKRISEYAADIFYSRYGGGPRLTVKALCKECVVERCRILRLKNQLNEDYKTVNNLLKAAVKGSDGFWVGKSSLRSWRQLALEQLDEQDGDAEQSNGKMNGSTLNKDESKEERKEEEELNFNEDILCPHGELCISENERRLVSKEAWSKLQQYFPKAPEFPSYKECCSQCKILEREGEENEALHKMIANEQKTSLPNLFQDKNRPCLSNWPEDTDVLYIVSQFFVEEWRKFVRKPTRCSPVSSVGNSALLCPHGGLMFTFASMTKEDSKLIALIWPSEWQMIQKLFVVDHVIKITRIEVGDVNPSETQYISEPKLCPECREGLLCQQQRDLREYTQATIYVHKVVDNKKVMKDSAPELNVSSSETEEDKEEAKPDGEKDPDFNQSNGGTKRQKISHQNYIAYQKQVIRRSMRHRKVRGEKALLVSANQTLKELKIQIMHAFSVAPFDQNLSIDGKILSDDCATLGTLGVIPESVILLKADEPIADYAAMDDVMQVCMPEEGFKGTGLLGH
Procedure, shortened: as §1

USP5 = biological target: T4, USP5 (UniProt P45974)
T4 sequence (whole entry): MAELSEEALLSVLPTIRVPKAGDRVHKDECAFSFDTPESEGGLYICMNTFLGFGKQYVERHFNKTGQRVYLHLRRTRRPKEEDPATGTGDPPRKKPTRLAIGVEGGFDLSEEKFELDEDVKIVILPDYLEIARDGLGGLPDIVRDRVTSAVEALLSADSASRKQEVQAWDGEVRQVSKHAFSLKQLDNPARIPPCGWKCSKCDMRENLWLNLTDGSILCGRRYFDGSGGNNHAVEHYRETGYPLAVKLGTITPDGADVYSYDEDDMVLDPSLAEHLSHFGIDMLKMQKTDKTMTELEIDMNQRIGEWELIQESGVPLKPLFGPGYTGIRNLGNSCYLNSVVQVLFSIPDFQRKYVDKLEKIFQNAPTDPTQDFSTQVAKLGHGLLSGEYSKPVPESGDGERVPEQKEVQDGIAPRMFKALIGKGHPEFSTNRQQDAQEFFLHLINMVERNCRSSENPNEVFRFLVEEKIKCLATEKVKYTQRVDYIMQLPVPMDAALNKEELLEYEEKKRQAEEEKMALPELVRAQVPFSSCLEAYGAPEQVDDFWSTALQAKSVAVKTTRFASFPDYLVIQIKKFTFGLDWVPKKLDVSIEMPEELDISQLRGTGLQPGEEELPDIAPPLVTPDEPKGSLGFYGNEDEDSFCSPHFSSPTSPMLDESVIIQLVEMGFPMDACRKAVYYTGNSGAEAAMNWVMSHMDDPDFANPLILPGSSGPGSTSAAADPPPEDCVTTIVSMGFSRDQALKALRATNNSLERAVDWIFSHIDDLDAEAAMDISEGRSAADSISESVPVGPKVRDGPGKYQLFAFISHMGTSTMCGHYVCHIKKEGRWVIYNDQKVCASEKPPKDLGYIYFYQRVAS
Procedure, shortened: as §1

USP54 = USP54 (UniProt Q70EL1)
Procedure, shortened: as §1

USP7 = USP7 (UniProt Q93009)
Chain of USP7 (Q93009 whole entry, looked up): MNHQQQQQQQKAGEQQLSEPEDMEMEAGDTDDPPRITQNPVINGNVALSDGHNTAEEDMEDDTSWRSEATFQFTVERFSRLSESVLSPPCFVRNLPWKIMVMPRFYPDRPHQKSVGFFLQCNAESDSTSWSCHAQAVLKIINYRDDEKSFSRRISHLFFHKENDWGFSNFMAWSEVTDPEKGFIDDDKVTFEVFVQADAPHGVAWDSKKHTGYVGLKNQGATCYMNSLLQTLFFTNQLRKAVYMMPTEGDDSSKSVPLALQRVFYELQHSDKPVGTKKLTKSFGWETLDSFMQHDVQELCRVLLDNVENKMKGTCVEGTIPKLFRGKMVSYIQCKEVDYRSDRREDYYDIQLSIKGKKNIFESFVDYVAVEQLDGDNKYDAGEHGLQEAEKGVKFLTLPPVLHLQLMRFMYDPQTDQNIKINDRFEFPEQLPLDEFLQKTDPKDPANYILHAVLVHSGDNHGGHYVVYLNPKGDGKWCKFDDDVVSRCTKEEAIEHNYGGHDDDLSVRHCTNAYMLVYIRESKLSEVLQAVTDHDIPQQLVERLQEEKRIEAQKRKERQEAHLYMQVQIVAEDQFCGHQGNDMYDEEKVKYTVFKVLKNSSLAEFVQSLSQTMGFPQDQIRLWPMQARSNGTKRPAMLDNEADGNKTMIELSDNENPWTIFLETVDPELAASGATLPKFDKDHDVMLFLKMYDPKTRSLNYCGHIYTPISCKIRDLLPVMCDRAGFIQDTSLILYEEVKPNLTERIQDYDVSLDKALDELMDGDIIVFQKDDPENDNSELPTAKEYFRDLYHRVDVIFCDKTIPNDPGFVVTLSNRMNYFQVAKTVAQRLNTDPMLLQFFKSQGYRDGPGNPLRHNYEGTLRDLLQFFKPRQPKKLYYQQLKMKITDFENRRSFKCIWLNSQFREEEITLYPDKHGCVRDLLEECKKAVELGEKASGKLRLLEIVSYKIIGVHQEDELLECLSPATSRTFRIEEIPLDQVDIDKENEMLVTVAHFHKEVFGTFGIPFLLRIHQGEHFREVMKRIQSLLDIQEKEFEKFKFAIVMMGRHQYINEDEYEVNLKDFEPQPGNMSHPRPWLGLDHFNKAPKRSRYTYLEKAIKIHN
Procedure, shortened: as §1

USP8 = biological target: T5, USP8 (UniProt P40818)
T5 sequence (whole entry): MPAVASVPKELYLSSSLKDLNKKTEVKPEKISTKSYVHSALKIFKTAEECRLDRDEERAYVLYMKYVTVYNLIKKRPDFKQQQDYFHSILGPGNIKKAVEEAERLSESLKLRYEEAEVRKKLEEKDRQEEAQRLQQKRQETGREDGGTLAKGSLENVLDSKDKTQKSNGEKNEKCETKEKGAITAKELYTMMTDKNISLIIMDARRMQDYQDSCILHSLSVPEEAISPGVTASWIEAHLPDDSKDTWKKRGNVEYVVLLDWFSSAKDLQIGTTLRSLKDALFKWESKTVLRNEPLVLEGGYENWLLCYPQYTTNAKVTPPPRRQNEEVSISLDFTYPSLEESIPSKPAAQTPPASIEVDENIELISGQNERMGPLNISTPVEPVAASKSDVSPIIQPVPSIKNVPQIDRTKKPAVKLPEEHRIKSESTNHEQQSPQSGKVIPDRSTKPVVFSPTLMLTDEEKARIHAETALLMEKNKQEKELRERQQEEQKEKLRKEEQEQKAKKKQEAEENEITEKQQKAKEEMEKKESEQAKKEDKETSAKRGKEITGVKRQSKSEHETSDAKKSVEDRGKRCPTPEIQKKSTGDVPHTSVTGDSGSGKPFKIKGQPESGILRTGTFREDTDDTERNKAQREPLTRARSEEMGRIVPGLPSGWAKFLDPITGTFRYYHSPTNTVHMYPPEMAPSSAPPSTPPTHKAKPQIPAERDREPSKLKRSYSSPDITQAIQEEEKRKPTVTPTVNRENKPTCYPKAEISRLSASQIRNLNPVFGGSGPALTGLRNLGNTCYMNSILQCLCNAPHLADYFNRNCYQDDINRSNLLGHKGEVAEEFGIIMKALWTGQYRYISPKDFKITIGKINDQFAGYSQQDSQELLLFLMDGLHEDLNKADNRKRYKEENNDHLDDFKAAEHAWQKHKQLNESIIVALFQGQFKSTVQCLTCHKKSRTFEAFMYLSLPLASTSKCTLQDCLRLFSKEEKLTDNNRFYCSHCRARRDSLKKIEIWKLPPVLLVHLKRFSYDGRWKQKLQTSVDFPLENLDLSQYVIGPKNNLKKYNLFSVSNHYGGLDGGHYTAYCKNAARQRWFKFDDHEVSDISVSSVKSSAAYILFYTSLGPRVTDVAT
Procedure, shortened: as §1

USP9X = USP9X (UniProt Q93008)
Chain of USP9X (Q93008 whole entry): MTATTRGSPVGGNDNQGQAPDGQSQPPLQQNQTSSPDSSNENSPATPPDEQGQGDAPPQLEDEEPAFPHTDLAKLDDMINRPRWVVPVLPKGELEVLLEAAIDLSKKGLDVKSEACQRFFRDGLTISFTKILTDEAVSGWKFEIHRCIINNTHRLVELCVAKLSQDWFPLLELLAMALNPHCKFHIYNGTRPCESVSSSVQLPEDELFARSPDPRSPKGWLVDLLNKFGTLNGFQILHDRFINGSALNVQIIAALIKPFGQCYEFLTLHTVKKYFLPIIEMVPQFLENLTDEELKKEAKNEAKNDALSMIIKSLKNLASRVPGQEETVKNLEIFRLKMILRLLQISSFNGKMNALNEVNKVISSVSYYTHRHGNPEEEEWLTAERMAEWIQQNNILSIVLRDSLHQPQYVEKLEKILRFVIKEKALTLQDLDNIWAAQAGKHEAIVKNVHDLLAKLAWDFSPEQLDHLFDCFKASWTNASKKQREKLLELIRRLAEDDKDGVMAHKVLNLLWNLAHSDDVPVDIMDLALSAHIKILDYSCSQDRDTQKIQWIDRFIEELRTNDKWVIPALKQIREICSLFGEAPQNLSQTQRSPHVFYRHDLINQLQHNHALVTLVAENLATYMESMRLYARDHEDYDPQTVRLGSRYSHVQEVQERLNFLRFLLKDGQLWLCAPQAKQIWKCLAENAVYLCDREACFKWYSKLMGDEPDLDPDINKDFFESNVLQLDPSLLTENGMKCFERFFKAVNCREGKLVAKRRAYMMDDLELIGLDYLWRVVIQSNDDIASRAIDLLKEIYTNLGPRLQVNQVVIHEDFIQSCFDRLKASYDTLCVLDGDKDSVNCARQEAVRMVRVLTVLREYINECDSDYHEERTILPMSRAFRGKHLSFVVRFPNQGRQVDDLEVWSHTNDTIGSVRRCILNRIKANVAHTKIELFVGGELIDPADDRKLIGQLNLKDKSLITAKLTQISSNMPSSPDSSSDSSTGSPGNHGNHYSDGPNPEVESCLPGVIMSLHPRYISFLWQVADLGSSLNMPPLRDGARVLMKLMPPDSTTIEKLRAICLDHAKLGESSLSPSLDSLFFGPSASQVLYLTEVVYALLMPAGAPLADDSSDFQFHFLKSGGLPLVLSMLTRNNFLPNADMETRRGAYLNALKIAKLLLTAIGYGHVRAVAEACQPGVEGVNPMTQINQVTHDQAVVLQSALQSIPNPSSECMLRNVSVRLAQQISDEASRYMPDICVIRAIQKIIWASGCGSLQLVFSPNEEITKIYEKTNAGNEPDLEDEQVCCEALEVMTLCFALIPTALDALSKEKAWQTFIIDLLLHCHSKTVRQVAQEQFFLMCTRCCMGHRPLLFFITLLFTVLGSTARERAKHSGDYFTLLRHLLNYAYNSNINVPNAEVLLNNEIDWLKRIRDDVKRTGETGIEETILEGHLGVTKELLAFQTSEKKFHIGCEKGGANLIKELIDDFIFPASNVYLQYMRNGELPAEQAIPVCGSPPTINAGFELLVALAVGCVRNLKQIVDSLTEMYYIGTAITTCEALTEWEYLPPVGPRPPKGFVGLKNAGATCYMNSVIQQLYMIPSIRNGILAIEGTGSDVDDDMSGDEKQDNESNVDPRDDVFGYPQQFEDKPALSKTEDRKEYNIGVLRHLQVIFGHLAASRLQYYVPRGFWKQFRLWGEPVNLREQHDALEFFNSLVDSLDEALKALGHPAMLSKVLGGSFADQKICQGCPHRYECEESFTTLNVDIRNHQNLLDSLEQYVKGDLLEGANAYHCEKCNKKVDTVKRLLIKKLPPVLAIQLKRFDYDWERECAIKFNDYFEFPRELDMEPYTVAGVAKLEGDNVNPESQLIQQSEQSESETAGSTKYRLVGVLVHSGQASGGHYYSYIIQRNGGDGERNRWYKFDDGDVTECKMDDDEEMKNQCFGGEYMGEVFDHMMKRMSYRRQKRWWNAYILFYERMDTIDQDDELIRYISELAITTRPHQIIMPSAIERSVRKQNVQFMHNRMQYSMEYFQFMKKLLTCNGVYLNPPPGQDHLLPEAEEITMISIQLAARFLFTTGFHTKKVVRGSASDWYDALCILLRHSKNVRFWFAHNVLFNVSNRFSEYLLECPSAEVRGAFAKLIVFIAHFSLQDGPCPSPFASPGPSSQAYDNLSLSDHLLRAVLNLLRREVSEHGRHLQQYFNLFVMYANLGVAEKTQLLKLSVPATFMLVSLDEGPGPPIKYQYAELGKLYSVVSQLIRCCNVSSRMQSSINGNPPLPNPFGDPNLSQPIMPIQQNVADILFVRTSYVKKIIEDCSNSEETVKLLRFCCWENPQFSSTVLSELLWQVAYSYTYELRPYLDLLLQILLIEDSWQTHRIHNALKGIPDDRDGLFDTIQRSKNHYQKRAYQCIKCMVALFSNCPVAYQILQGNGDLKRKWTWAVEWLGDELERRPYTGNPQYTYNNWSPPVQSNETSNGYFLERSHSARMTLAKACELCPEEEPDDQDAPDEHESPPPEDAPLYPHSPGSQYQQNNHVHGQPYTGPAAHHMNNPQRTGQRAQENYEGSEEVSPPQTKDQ
Procedure, shortened: as §1

UniProt O00487 = biological target: UniProt O00487
Chain of UniProt O00487 (O00487 whole entry): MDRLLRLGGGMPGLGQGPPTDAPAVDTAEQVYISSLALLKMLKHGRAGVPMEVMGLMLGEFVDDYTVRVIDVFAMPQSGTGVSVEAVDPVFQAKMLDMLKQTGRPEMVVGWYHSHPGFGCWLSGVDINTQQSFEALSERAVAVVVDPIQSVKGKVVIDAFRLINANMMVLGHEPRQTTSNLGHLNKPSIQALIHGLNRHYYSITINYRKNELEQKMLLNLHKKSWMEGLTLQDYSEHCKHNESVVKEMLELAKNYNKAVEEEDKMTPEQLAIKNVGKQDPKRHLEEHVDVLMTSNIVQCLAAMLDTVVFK
Procedure, shortened: as §1

SMILES	log2 ratio of Biotin-Ahx-Ub-VS probe labelling (USP42)	log2 ratio of Biotin-Ahx-Ub-VS probe labelling (USP46)	log2 ratio of Biotin-Ahx-Ub-VS probe labelling (USP47)	log2 ratio of Biotin-Ahx-Ub-VS probe labelling (USP48)	log2 ratio of Biotin-Ahx-Ub-VS probe labelling (USP5)	log2 ratio of Biotin-Ahx-Ub-VS probe labelling (USP54)	log2 ratio of Biotin-Ahx-Ub-VS probe labelling (USP7)	log2 ratio of Biotin-Ahx-Ub-VS probe labelling (USP8)	log2 ratio of Biotin-Ahx-Ub-VS probe labelling (USP9X)	log2 ratio of Biotin-Ahx-Ub-VS probe labelling (UniProt O00487)
O=C(CCl)N1CCc2[nH]c3ccccc3c2C1	0.132	-0.655	-0.863	-0.532	-0.461	-0.00488	-0.511	-0.774	-0.846	-0.243
CCN(C(=O)CCl)C1CCCCC1	0.177	-0.202	-0.157	-0.238	0.443	0.0425	-0.372	0.0715	-0.0791	0.0502
CCC1c2ccsc2CCN1C(=O)CCl (stereo not given)	0.624	-0.333	-0.618	-0.725	-0.159	-0.451	-1.23 (active)	-0.157	-0.309	-0.0357
O=C(CCl)Nc1nc(-c2cccs2)cs1	0.598	-0.255	-0.799	-0.537	0.0914	0.00682	-0.679	0.0395	-0.505	-0.17
